Most compounds without a hit are left out; they make up all but 11% or so of the library.
Pf growth 96h = Primary qHTS for delayed death inhibitors of the malarial parasite plastid, 96 hour incubation; actives 6.9% (n = 320,000); Potency, µM (series often up to 28.7 µM), actives largely listed as inhibitors; P. falciparum luciferase reporter growth, 96 h
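Readout is luminescence from an integrated firefly luciferase in P. falciparum. Red cells, 2% hematocrit and 0.05% parasitemia final, were cultured with compound through two parasite generations (96 hours) at 37 C, 5% CO2.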
AmpC no deterg = qHTS Inhibitors of AmpC Beta-Lactamase (assay without detergent). Potency, µM (titrated, usually from 57.1 µM), actives largely listed as inhibitors. actives 0.52% (n = 330,000). AmpC nitrocefin hydrolysis, absorbance 480 nm, 0.0001% Triton. P00811. AID 485341, 2010; also: nearly all actives have a fitted effect of over 20% in size
Target sequence (P00811 whole entry, looked up): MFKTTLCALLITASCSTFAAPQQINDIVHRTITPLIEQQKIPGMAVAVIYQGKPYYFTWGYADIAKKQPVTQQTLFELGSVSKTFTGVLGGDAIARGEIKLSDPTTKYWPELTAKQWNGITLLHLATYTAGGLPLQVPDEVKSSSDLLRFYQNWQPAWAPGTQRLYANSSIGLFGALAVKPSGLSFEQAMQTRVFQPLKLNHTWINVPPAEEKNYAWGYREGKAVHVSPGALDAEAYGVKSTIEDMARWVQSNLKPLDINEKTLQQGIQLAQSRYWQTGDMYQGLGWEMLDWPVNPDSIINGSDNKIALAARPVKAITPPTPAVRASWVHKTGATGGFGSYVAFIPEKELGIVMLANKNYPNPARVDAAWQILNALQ
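AmpC (5.3 nM in the dispensed reagent) in 20 mM phosphate pH 7.0 with 0.01% (detergent screen) or 0.0001% Triton X-100 was preincubated with compounds for 15 min at room temperature. Nitrocefin was then added from an 800 uM solution, and hydrolysis was followed at 480 nm.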
HCV inhibitor = qHTS Assay for Inhibitors of Hepatitis C Virus (HCV) | Huh7.5.1 HCVcc-Cre infection, luciferase reporter, 44 h | Potency, µM (series often up to 41.8 µM), most hits filed as inhibitors | actives 3.4% (n = 340,000)
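Reporter virus HCVcc-Cre (~0.5 moi) infects cells exposed to compound; seeding density 1,000 cells/well with 4 h settling beforehand. Luminescence, 15 sec read, taken 44 h post-infection following a 15 min RT substrate incubation.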
AMA1 RON2 block = qHTS for Inhibitors of AMA1-RON; Towards Development of Antimalarial Drug Lead: Primary Screen; AlphaScreen AMA1-biotinylated RON2 peptide binding; Potency, µM (highest dose often 58.2 µM), usual class: inhibitors; Plasmodium falciparum AMA1 (3D7) - RON2 peptide interaction; actives 0.2% (n = 360,000); also: nearly all actives have a fitted effect of over 45% in size
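AMA1 (3D7) with his tag at 25 nM final met compounds first, then biotinylated RON2 peptide at 25 nM; detection used donor plus acceptor beads, 10 µg/mL apiece, read by AlphaScreen after 30 min at room temperature.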
AmpC detergent = qHTS Inhibitors of AmpC Beta-Lactamase (assay with detergent); P00811; AmpC hydrolysis of nitrocefin, absorbance 480 nm, 0.01% Triton; Potency, µM (highest dose often 114 µM), actives largely listed as inhibitors; actives 0.041% (n = 370,000); AID 485294, 2010; also: nearly all actives have a fitted effect of over 25% in size
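20 mM phosphate pH 7.0 + 0.01% (detergent screen) or 0.0001% Triton X-100; 5.3 nM AmpC reagent; cpd preinc 15 min RT; nitrocefin (800 uM stock) to start; A480 q20 s × 4 min; Activity was normalised to no-enzyme and no-compound control wells.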
Pf growth 48h = Primary qHTS for delayed death inhibitors of the malarial parasite plastid, 48 hour incubation; P. falciparum luciferase growth in erythrocytes, 48 h; Potency, µM (top dose mostly 28.7 µM), actives largely listed as inhibitors; actives 5.9% (n = 310,000); AID 504832, 2011
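Luminescence readout; reporter = integrated firefly luciferase in P. falciparum. RBC culture at 2% hematocrit, 0.1% parasitemia final, 37 C/5% CO2; decreased signal taken as growth inhibition.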
Hits are given with their value; n = inactive; u = inconclusive; x = not tested or not shown; [ ] = remark or other dose. Calls follow the shape of the dose curve; as a rule, active = well fitted curve in the direction sought with a large enough effect; inconclusive = small, poorly fitted or top-dose-only effect, or another doubt; inactive = no such curve, though single readings can be large; an effect the other way counts as inactive or inconclusive.

SMILES | Pf growth 96h | AmpC no deterg | HCV inhibitor | AMA1 RON2 block | AmpC detergent | Pf growth 48h
C=C(C)Cn1c(SCC(=O)Nc2cccc(Cl)c2)nc2sc3c(c2c1=O)CCCC3 | x | x | x | x | n | x
COc1cccc(-c2cn3c(n2)sc2cc(C(=O)NCCCc4ccccc4)ccc23)c1 | x | x | x | x | n | x
Cc1ccccc1NC(=S)NCCc1ccc(S(N)(=O)=O)cc1 | n | n | n | n[11.6 µM] | n | u
O=C(c1cc(S(=O)(=O)N2CCN(c3ccccc3)CC2)ccc1Cl)N1CCCC(C(F)(F)F)C1 (stereo not drawn) | u | n | 7.9µM | n | n | u
CCOc1ccc(CC(=O)NCCS(=O)(=O)N2CCN(c3ccc(OC)cc3)CC2)cc1 | x | x | x | x | n | x
CC(C)c1ccc(S(=O)(=O)N2CCC(C(=O)NCc3ccco3)CC2)cc1 | 2.62µM | n | n | n | u | 3.29µM
CC1(c2ccccc2)CC(C)(C)N2C(=O)C(=O)c3cccc1c32 (stereo not drawn) | n | n | n | u | u | 12µM
CCOC(=O)CC1CCCCN1C(=O)c1ccc2oc(CCc3ccccc3)nc2c1 (stereo not drawn) | u | n | 10µM | n | n | n
CCc1cc2c(=O)c(-c3ccc4c(c3)OCCO4)coc2cc1OS(C)(=O)=O | n | n | 11µM | n | n | n
CC(C)C(=O)NCc1cc(-c2ccccc2)no1 | 5.2µM | n[2.29 µM] | n | n | u | n[5.75 µM]
CN(C)S(=O)(=O)c1cccc(NC(=S)N/N=C/c2ccco2)c1 | u | n | n | n | n | 3.7µM
COc1ccc(/C=C2/S/C(=N/S(=O)(=O)Cc3ccccc3)NC2=O)cc1OC | 12µM | n | n | n | n | u
O=C(Nc1ccc2oc(-c3ccccc3)nc2c1)c1ccncc1 | u | n | 10µM | n | u | n
COc1ccccc1NC(=O)c1c(C)cc(C)nc1SCC(=O)Nc1cccc(C)c1 | x | x | x | x | n | x
O=C(CSc1nnc(CCc2ccccc2)n1-c1ccc(Cl)cc1)c1ccccc1 | u | n | n | n | n | n
CCCN1CCC(NCc2cn(C)nc2-c2ccc(Oc3ccccc3)cc2)CC1 | u | n | 11µM | n | n | 1.7µM
CN(C)c1ccc(CNC(=O)CN2CCSc3ccc(S(=O)(=O)N(C)C)cc32)cc1 | x | x | x | x | n | x
CC(=O)Nc1cccc(OCCCNC(=O)c2ccc(F)cc2)c1 | n | n | n | n | n | n
COCCCn1c(SCc2cccc(C(F)(F)F)c2)nc2cc(OC)c(OC)cc2c1=N | u | n | n | n | n | u
Cc1nc(NC(=O)c2ccccc2)sc1-c1csc(N)n1 | n | n | u | n | n | 1.9µM
Cc1ccccc1CNC(=O)c1c(C)oc2c1C1=NCCN1C=N2 | x | x | x | x | n | x
Cc1ccccc1S(=O)Cc1ccc(C(=O)NC2CCCCCC2)o1 (stereo not drawn) | x | x | x | x | n | x
C=CCc1c(C)nc2nc(SCC(=O)Nc3ccc(OCC)cc3)nn2c1C | x | x | x | x | n | x
CCOc1ccccc1CNC(=O)c1ccc2nc(Cc3ccc(OC)cc3)oc2c1 | x | x | x | x | n | x
CCOc1ccc(-c2cc(C(=O)NC(C)c3ccccc3)c3ccccc3n2)cc1 (stereo not drawn) | x | x | x | x | n | x
SMILES | Pf growth 96h | AmpC no deterg | HCV inhibitor | AMA1 RON2 block | AmpC detergent | Pf growth 48h
COc1ccc(C)cc1NC(=O)CSc1ccc(-c2ccccn2)nn1 | 9.3µM | n | u | 20µM | n | u
O=C(Nc1ccncc1)c1ccc(Cl)c(S(=O)(=O)N2CCc3ccccc32)c1 | 3.7µM | n | 10µM | n | n | 3.3µM
CC1Oc2ccccc2N(CC(=O)N2CCCC2)C1=O (stereo not drawn) | 4.7µM | n | n | n | n | n
Cc1cccc(OCc2nc(CC(=O)Nc3ccc(C)cc3C)cs2)c1 | x | x | x | x | n | x
Cc1cc(C)n(-c2nc3ccccc3nc2Nc2ccc3[nH]c(=O)[nH]c3c2)n1 | x | n | 11µM | n | n | n
CCc1ccc(-n2nc(C)c3c(C)cc(=O)n(CC(=O)N(CC)Cc4ccccc4)c32)cc1 | x | x | x | x | n | x
CN(C)S(=O)(=O)c1ccc(N2CCCC2)c(C(=O)OCC(=O)NC2CCCCC2)c1 | u | n | n[8.37 µM] | n | u | u
Cn1c(=O)c(=O)n(C)c2cc(S(=O)(=O)N3CCN(C4CCCCC4)CC3)ccc21 | 8.3µM | n | n | n | n | x
C=CCN1C(=O)CSC1=Nc1cccc(O)c1 | x | n | n | n | n | n
CNc1oc(-c2ccc(Cl)cc2)nc1P(=O)(c1ccccc1)c1ccccc1 | 15µM | n | u | n | n | u
CC(C)Oc1ccc(CNC(=O)Cc2ccc(NC(=O)N3CCSc4ncccc43)cc2)cc1 | x | x | x | x | n | x
COc1ccc(-c2cn3cccnc3n2)cc1NC(=O)C(C)Oc1ccccc1 (stereo not drawn) | n | n | 22µM | n | n | 13µM
C=CC(O)(C#CCN(CC)CC)c1ccccc1 (stereo not drawn) | n | n | n | n | n | n
CCN(C(=O)CSc1nc(-c2ccc(C(C)C)cc2)no1)c1cccc(C)c1 | x | x | x | x | n | x
Cc1cc(-n2c(C)cc(C(=O)CSc3ncnc4ccccc34)c2C)no1 | u | n | 2.8µM | n | n | n
Cc1cc(=O)c2c(O)c3c(O)cc(=O)c4c3c3c(cc(O)c1c23)C(C)(C)C=4O | 1.5µM | x | x | x | x | 2.7µM
COc1ccc(C2CN=NC23CCCc2ccccc2C3=O)cc1 (stereo not drawn) | 2.6µM | n | u | n | n | 3.7µM
CSc1nc2c(c(=O)n1-c1ccc(C)cc1)SCC2 | n | n | n | n | n | 9.3µM
COc1ccccc1OCC(=O)Nc1ccncc1 | 0.52µM | n | n | n | n | n
Cc1ccc(CN2CCSc3ccc(C(=O)NCCCN4CCOCC4)cc32)cc1 | n | n | n | n | n | u
Cc1nnc2sc(SCc3ccc(Cl)cc3)nn2c1=O | 1µM | n | n | n | n | u
Cc1ccccc1Cn1nnc(-c2ccc(F)cc2)n1 | n | n | n | n | n | n
Cc1cc(N2CCN(c3cccc(C(F)(F)F)c3)CC2)n2ncnc2n1 | x | n | n | n | n | u
O=C(c1ccccc1)c1cc2ccc(O)cc2oc1=O | 0.17µM | n | n | n | n | n
Cc1ccc(-n2nc(C)c3c(C)c(CCC(=O)NCc4ccccc4Cl)c(C)nc32)cc1 | x | x | x | x | n | x
CC(=O)N1N=C(c2ccc(C)c([N+](=O)[O-])c2)OC1(C)C | u | n | n | n | n | 9.28µM
